Only some compounds are listed: those with a hit (about 2.3% of all), similar ones and a draw of the others.
Nrf2 ARE act: qHTS of Nrf2 Activators. AREc32 ARE-luciferase reporter (MCF7-derived line), luminescence, 24 h. 0.31% of 410,000 active. Potency, µM (highest dose often 46.1 µM), inactives show at the top dose activation, most hits filed as activators. AID 624171, 2012; further: potency means the concentration at half of the fitted maximal effect; % of control where 0% means no effect; nearly all actives have a fitted effect of over 65% in size
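For detection, Steady-Glo was added and plates sat 30 min at RT; before that, AREc32_Fluc cells grown overnight in OPTI-MEM/5% FBS had been treated with 23 nL compound for 24 hr at 37 deg C.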
miR-21 reporter: qHTS Assay for Modulators of miRNAs and/orActivators of miR-21; HeLa miR-21 FLuc reporter, luciferase, 48 h; Potency, µM (series often up to 38.3 µM), for inactives: at the highest dose activity change, positive = activation, actives largely listed as activators; 340,000 tested, under 10 active; AID 2288, 2010;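 further: % of control where 0% means no effect; miR-21 action dims this reporter so a rising signal means less miR-21 action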
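HeLa cells endogenously expressing miR-21, stably carrying CMV-driven firefly luciferase with a downstream miR-21 binding site, 2000 cells/well. Titrations up to approximately 40 uM, 48 hours; luciferase luminescence read.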
Nrf2 block: Nrf2 qHTS screen for inhibitors; 2.1% of 360,000 active; AID 504444, 2011; A549 ARE-Fluc reporter, luciferase luminescence, 18-24 h; Potency, µM (highest dose often 46 µM), inactives show top-dose activity change, negative = inhibition, most hits filed as inhibitors; further: potency means the concentration at half of the fitted maximal effect; on the % scale 0 is the no-effect control and ±100 the full control effect; nearly all actives have a fitted effect of over 60% in size
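A549 ARE_Fluc cells (5000/well, 5% FBS OPTI-MEM) pre-incubated 2 h, then treated with compounds 18-24 h at 37C/5% CO2 in concentration-response. CellTiter-Fluor viability read first; BugLite luciferase luminescence after 15 min at room temperature gives Nrf2 activity.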
A549 tox: Nrf2 qHTS screen for inhibitors: counterscreen for cytotoxicity. A549 ARE-Fluc cells, CellTiter-Fluor viability, 18-24 h. Potency, µM (highest dose often 46 µM), for inactives: at the top dose activity change, negative = cytotoxicity, hits mostly inhibitors. 0.16% of 390,000 active. AID 504648, 2011; further: potency means the concentration at half of the fitted maximal effect; on the % scale 0 is the no-effect control and ±100 the full control effect
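Cytotoxicity counterscreen: CellTiter-Fluor fluorescence was measured in A549 ARE_Fluc cells after 18-24 h of compound exposure in a concentration series. The subsequent BugLite luminescent read reports ARE-luciferase activity.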
Mito fusion yeast: qHTS Assay for Small Molecule Inhibitors of Mitochondrial Division or Activators of Mitochondrial Fusion; S. cerevisiae fusion-defective mutant growth rescue, CellTiterGlo 48 h; Potency, µM (highest dose often 46.1 µM), for the others: top-dose growth rescue (activation), most hits filed as activators; 0.23% of 320,000 active; further: potency means the concentration at half of the fitted maximal effect; % of control where 0% means no effect; nearly all actives have a fitted effect of over 45% in size
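Growth-rescue viability read-out: after 48 h at the non-permissive 37C in glycerol/ethanol YPEG, yeast mitochondrial fusion mutants are measured by CellTiterGlo luminescence; compounds (23 nl pinned per well) restoring growth score as division inhibitors or fusion activators.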
Active calls of the source: *; ? = inconclusive; . = not tested or not shown; [ ] = another dose, or the depositor's remark. The call rests on the fitted dose curve; in most records, active means well fitted curve in the direction sought with a large enough effect; inconclusive means small, poorly fitted or top-dose-only effect, or another doubt; inactive means no such curve, though single readings can be large; an effect the other way counts as inactive or inconclusive.

SMILES	Nrf2 ARE act	miR-21 reporter	Nrf2 block	A549 tox	Mito fusion yeast
O=C(Nc1nc(-c2ccc(Cl)s2)cs1)c1ccncc1	18%	14%	?	-1%	2%
CN(C(=O)COC(=O)c1nc(Cl)c(Cl)c(Cl)c1Cl)C1CCS(=O)(=O)C1 (stereo unspecified)	13µM*	?	-24%	?	0%
Cc1ccc2c(c1)nnn2C1CCN(S(=O)(=O)c2ccc(C(=O)O)cc2)CC1	0%	-3%	15%	-1%	-1%
Cc1nn(Cc2ccc(Cl)cc2)c(C)c1NC(=O)c1noc2c1CCc1ccccc1-2	0%	?	16µM*	?	3%
O=C(c1c(F)c(F)c(F)c(F)c1F)N1CCN(c2cccc(C(F)(F)F)c2)CC1	3%	1%	8%	?	6%
N#C/C(=C/c1ccc(Sc2nc3ccccc3[nH]2)o1)c1ccccc1F	16%	13%	?	?	?
COc1ccccc1-c1c(C(F)(F)F)oc2cc(OS(C)(=O)=O)ccc2c1=O	2%	5%	8.2µM*	-11%	9%
O=C(CCNS(=O)(=O)c1cccc2nonc12)Nc1ccc(F)cc1	-1%	-1%	10%[9.27 µM]	-13%	.
O=C(NCCn1cc(SCc2ccccc2Cl)c2ccccc21)c1cccs1	0%	11%	16µM*	-2%	.
Cc1nn(Cc2c(F)c(F)c(F)c(F)c2F)c(C)c1NC(=O)c1cccc(COc2ccccc2Cl)c1	-1%	-49%	.	3%	-1%
Cc1ccc(-n2cc(CNCCc3cscn3)c(-c3ccc(F)cc3)n2)cc1	0%	-24%	7%	7%	-19%
Cc1cccc(C(=O)Nc2scc(-c3ccc(Br)cc3)c2C(=O)O)c1	-1%	.	12µM*	-15%	.
O=C(CCS(=O)(=O)c1cc2c3c(c1)CCN3C(=O)CC2)NCc1ccc(F)cc1	0%	3%	0%	4%	.
COc1cc(NS(=O)(=O)c2ccc([N+](=O)[O-])cc2)c2ncccc2c1	.	.	?	-19%	.
CCc1nnc(SCC(=O)N(CC)c2ccccc2)c2cc3oc(C)cc3n12	5.6µM*	-1%	-28%	-1%	.
CCOC(=O)c1cccc(NC(=O)CSc2nc3ccccc3c(=O)n2CC)c1	0%	-5%	?	-3%	1%
CCN(Cc1ccccc1)C(=O)c1oc2ccc(S(=O)(=O)N3CCOCC3)cc2c1C	0%	3%	?	2%	10µM*
O=C(NC1(C(F)(F)F)C(=O)Nc2c1c(=O)[nH]c(=O)n2CCc1ccccc1)c1ccc(Cl)cc1Cl (stereo unspecified)	-1%	-1%	1%	3%	.
CCOc1ccc2oc(=O)cc(CN3CCN(C(=O)c4ccc(OC)c(OC)c4)CC3)c2c1	11%	-1%	-1%	-2%	.
CCOc1ccc(S(=O)(=O)N2CCN(C(=O)COc3ccc(Br)cc3)CC2)cc1	4%	.	16µM*	?	.
O=C1C=C(Nc2ccccc2)c2ccccc2C1=O	-2%	-1%	21µM*	?	-11%
COc1ccc(NC(=O)Nc2nnc(-c3ccccc3F)s2)cc1	?	4%	?	-5%	2%
CC(=O)Nc1cccc(C(=O)/C=C/c2cccs2)c1	?	10%	0%	-6%	10µM*
COc1ccc(-c2nc3scc(CCNS(=O)(=O)c4ccc(F)cc4C)n3n2)cc1	0%	2%	.	-16%	.
CC(C)C(OC(=O)CNC(=O)c1ccccc1)C(=O)Nc1cc(C(F)(F)F)ccc1Cl (stereo unspecified)	.	.	-1%	6%	.
SMILES	Nrf2 ARE act	miR-21 reporter	Nrf2 block	A549 tox	Mito fusion yeast
Fc1ccc(Nc2nc(NCc3ccco3)c3ccccc3n2)cc1	-1%	29%	18µM*	-11%	-14%
COC(=O)c1ccc(NC(=O)CC2C(=O)N(c3ccccc3)C(=O)N2C2CCCC2)cc1 (stereo unspecified)	0%	-3%	.	-1%	.
Cn1cc([N+](=O)[O-])c(C(=O)Nc2sc3c(c2C#N)CCC3)n1	?	-5%	?	?	11µM*
Cc1ccc(C)c(N2CCN(CCCNC(=O)c3nnc(Cc4ccc(F)cc4Cl)o3)CC2)c1	0%	?	?	-14%	.
O=C(CSc1ccc2ccccc2n1)N1CCC(c2noc3ccc(F)cc23)CC1	0%	-11%	?	-12%	20µM*
CC1CCc2c(sc(NC(=O)c3ccccc3)c2C(=O)Nc2ccccc2)C1 (stereo unspecified)	7%	9%	5%	-2%	.
O=S(=O)(c1ccccc1Cl)N1CCN(c2nc(-c3cccs3)nc3ccccc23)CC1	.	.	3%	-2%	.
C[C@]12CCC3C(CC=C4C[C@@H](O)CC[C@@]43C)C1CCC2[C@]1(C)CCC(=O)O1 (stereo partly specified)	0%	-4%	-1%	-2%	9%
COCc1nn2c(=O)cc(N3CCNCC3)nc2s1	.	.	5%	7%	.
COc1cc(C2c3c(oc4ccccc4c3=O)C(=O)N2c2ccccn2)cc(OC)c1OC (stereo unspecified)	-1%	-1%	5%	5%	.
O=C(N/N=C/c1cccnc1)c1cccc(NC(=O)c2ccc(Cl)cc2)c1	-1%	1%	18µM*	0%	-1%
Cc1ccc2c(c1)nnn2C1CCN(S(=O)(=O)c2ccc(C(=O)N3C(C)CCCC3C)cc2)CC1 (stereo unspecified)	6%	26%	10µM*	?	3%
COc1cc(NC(=O)CN2c3cccc4cccc(c34)S2(=O)=O)cc(OC)c1OC	3%	21%	23µM*	-12%	4%
Cn1c(=O)n(C)c2cc(NS(=O)(=O)c3ccccc3)c(NCc3ccccc3)cc21	13µM*	-11%	?	2%	.
Cc1nc2ccc(S(=O)(=O)CCC(=O)Nc3ccc(C)c(C)c3)cc2s1	3%	0%	20%	-1%	.
COc1ccc(Cn2c(C)nc3c(c2=O)c2nc4ccccc4nc2n3Cc2ccco2)cc1	3%	.	18µM*	-17%	.
Cc1csc2nc(NC(=O)c3ccccc3)sc(=O)c12	3.2µM*	-22%	?	-1%	2%
CC(=O)c1sc(C(C)(C)C)cc1NC(=O)CCC(=O)O	0%	-2%	-28%	3%	0%
O=c1c2ccccc2oc2ccc(Oc3ccccc3)cc12	27%	-60%	?	16%	-6%
CCc1nc(Nc2ccc(OC)c(OC)c2)c2nnn(Cc3ccccc3Cl)c2n1	2%	24%	10µM*	?	7%
CC(=O)/C=C/c1ccccc1Oc1c(F)c(F)nc(F)c1F	7.9µM*	20%	6%	9%	-19%
O=C1N[C@@H](Cc2c[nH]c3ccccc23)COC(=O)[C@H](Cc2ccc(F)cc2)C/C=C\C[C@H]1CC(=O)N(CCO)Cc1ccccc1	-3%	.	26µM*	?	.
Cc1cc2c(s1)c1cnn(Cc3cccc(C(F)(F)F)c3F)c(=O)c1n2C	.	.	-7%	0%	.
C/C(=N\Nc1ncnc2sc(C)c(C)c12)c1ccccn1	23%	?	?	23µM*	-17%
O=C1CCCC2=C1C1(CCOCC1)N=C(Nc1nc3ccccc3o1)N2	.	.	?	1%	.

Source: PubChem BioAssay
